Rows were chosen to be rich in hits. Some 7.9% of all compounds tested hit in one or more screens of this group.
MCF10A rereplic – inducers of DNA re-replication in MCF 10A breast cells; MCF 10A DNA re-replication, Hoechst nuclear intensity, 48 h; Potency, µM (doses to about 46.1 µM), usual class: activators; 2.9% of 350,000 active; note: nearly all actives have a fitted effect of over 50% in size
KB-V1 MDR tox – KB-V1 MDR subline cytotoxicity | KB-V1 MDR cells viability, CellTiter-Glo, 72 h | Potency, µM (doses to about 46.1 µM), most hits filed as cytotoxic | 3.4% of 400,000 active; note: nearly all actives have a fitted effect of over 60% in size
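KB-V1, DMEM (no phenol red) + 10% FBS; cpd pin-transferred, titration series; 72 h, 37 degrees C; CellTiter-Glo, luminescence. Data normalized, curve-fit.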
KB-3-1 cytotox – kills parental KB-3-1 adenocarcinoma cells; KB-3-1 viability, CellTiter-Glo ATP luminescence, 72 h; AID 1347075; Potency, µM (highest dose often 46.1 µM), usual class: cytotoxic; 1.4% of 400,000 active; note: nearly all actives have a fitted effect of over 60% in size
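72 h, 37 °C compound treatment of KB-3-1 parental cells; CellTiter-Glo added, 10 min, luminescence read. Data corrected against DMSO-only plates and normalized before curve fitting.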
HT1080 IDH1KD tx – toxicity to HT-1080 IDH1 knockdown cells (counter line); AID 686971; 2% of 360,000 active; HT-1080 IDH1 knockdown viability, ATP luminescence, 48 h; Potency, µM (series often up to 46.1 µM), actives largely listed as cytotoxic
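After a 2 h attachment period, IDH1KD HT-1080 cells took pin-transferred compound for 48 h at 37 °C; ATP-based luminescence after 10 min room-temperature reagent incubation reported viability.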
HT1080NT lethal – kills 2HG-producing HT-1080-NT fibrosarcoma cells. Potency, µM (titrated, usually from 46.1 µM), actives largely listed as cytotoxic. 1.6% of 360,000 active. AID 686970. HT-1080-NT fibrosarcoma viability, CellTiter-Glo ATP luminescence, 48 h;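 note: NT is the 2HG producing partner of a matched IDH1 knockdown line; nearly all actives have a fitted effect of over 55% in size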
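Viability by CellTiter-Glo luminescence after 48 h compound exposure at 37C of HT-1080-NT cells (750/well, RPMI, 5% FBS). % activity scaled between DMSO wells and medium-only wells, then curve-fitted and categorized by curve class.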
SW480 rerep – inducers of DNA re-replication in SW480 colon cancer cells. Potency, µM (highest dose often 46.1 µM), actives largely listed as activators. SW480 DNA re-replication, Hoechst DNA content imaging, 48 h. 1.8% of 340,000 active; note: nearly all actives have a fitted effect of over 55% in size
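Treated cells incubate 48 hr (37 C, 5% CO2), are stained 40 min with Hoechst, and nuclear fluorescence is enumerated; a rise in nuclei with high DNA signal marks re-replication.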
Of the large screens only hits and unclear results are named; the others gave an inactive call. Calls come from the whole dose curve; as a rule, active = well fitted curve in the direction sought with a large enough effect; inconclusive = small, poorly fitted or top-dose-only effect, or another doubt; inactive = no such curve, though single readings can be large; an effect the other way counts as inactive or inconclusive.

CCC(C)(C)C1CCc2c(sc(N)c2C(N)=O)C1 (centres undefined)	MCF10A rereplic inconclusive
CN1CCN(c2cc(-c3cc(O)c4ncccc4c3)ccn2)CC1	KB-3-1 cytotox inconclusive, SW480 rerep inconclusive (no result: HT1080 IDH1KD tx, HT1080NT lethal)
O=[N+]([O-])c1ccc(S(=O)Cc2ccccc2)c([N+](=O)[O-])c1 (centres undefined)	MCF10A rereplic 4.1µM, KB-V1 MDR tox inconclusive, KB-3-1 cytotox inconclusive, HT1080 IDH1KD tx 16µM, HT1080NT lethal 16µM, SW480 rerep 23µM
COc1ccccc1NC(=O)CCc1nc(-c2ccccc2F)no1	KB-V1 MDR tox inconclusive
NS(=O)(=O)c1ccc(Nc2c([N+](=O)[O-])cncc2[N+](=O)[O-])cc1	SW480 rerep inconclusive
Oc1ccc(N2CCN(c3nnnn3-c3ccccc3)CC2)cc1	KB-V1 MDR tox inconclusive
Cc1ccc2nc(NC(=O)C3CCN(c4ncnc5sc(C)c(C)c45)CC3)sc2c1	MCF10A rereplic 23µM (no result: KB-V1 MDR tox, KB-3-1 cytotox)
COc1ccc2nc3cc(Cl)ccc3c(C#N)c2c1	SW480 rerep 21µM
CC(=O)N1CCN(c2ncnc3sc(-c4ccccc4)cc23)CC1	none
COc1cccc(C(=O)CSc2nc3ccccc3n2CC(=O)N2CCOCC2)c1	KB-V1 MDR tox 21µM
Cc1cccn2c(=O)c3cc(C(=O)NC4CCCCC4)c(=N)n(CCN4CCOCC4)c3nc12	MCF10A rereplic inconclusive, SW480 rerep inconclusive
CCCCCCCCCCCCCCCC[N+](C)(C)Cc1ccccc1	MCF10A rereplic 13µM, SW480 rerep inconclusive (no result: KB-V1 MDR tox, KB-3-1 cytotox, HT1080 IDH1KD tx, HT1080NT lethal)
O=C(CSc1ccccn1)Nc1ccc2[nH]c(=O)[nH]c2c1	none
NC(=S)N/N=C/c1ccc2ccccc2c1	KB-V1 MDR tox inconclusive
O=C(NN=C1c2ccccc2-c2ccccc21)c1ccccn1	KB-V1 MDR tox 5.2µM, HT1080 IDH1KD tx inconclusive, HT1080NT lethal inconclusive, SW480 rerep inconclusive
COc1cc(OC)cc(C(=O)Nc2cccc(-c3ccc(N4CCOCC4)nn3)c2)c1	MCF10A rereplic inconclusive
CN(C)c1nc(N)nc(CSc2nnnn2-c2ccc(Cl)cc2)n1	HT1080 IDH1KD tx 23µM, HT1080NT lethal inconclusive (no result: MCF10A rereplic, SW480 rerep)
O=C(CCN1CCN(c2ccccc2F)CC1)c1ccc(Br)cc1	MCF10A rereplic inconclusive, HT1080 IDH1KD tx inconclusive, HT1080NT lethal inconclusive, SW480 rerep inconclusive
Cc1ccc(NC(C(=O)c2ccccc2)c2ccccc2)cc1 (centres undefined)	MCF10A rereplic inconclusive, KB-3-1 cytotox inconclusive, HT1080 IDH1KD tx inconclusive, HT1080NT lethal 23.1µM
C[C@@H]1COC(=O)[C@H](NC(=O)OCC2c3ccccc3-c3ccccc32)C/C=C\C[C@@H](CC(=O)N[C@H](CO)Cc2ccccc2)C(=O)N1	MCF10A rereplic inconclusive, KB-V1 MDR tox inconclusive
Cc1cc2nc(-c3ccc(SCc4ccccn4)nc3)[nH]c2cc1C	MCF10A rereplic inconclusive, KB-V1 MDR tox 16µM, HT1080 IDH1KD tx inconclusive, HT1080NT lethal inconclusive, SW480 rerep inconclusive
CC(Oc1ccc(Br)cc1)C(=O)Nc1cc(Cl)ccc1N1CCN(C)CC1 (centres undefined)	MCF10A rereplic inconclusive, KB-V1 MDR tox inconclusive, KB-3-1 cytotox inconclusive, HT1080 IDH1KD tx 21µM, HT1080NT lethal 13µM, SW480 rerep inconclusive
CCCCNc1nc(NCc2ccccc2)nc2ccccc12	KB-V1 MDR tox inconclusive, KB-3-1 cytotox inconclusive, HT1080 IDH1KD tx 16µM, HT1080NT lethal inconclusive (no result: MCF10A rereplic, SW480 rerep)
CC(C)Oc1ccc(CNC(=O)CCC(=O)N2CCSc3ccccc32)cc1	none
O=C(O)C1=CCCc2ccc(F)cc21	none
COc1cc(C(=O)Nc2ccc(-c3nnc(-c4ccco4)o3)cc2)cc(OC)c1OC	MCF10A rereplic inconclusive, KB-V1 MDR tox inconclusive
Cc1cc(Cl)ccc1OCC(=O)Nc1ccccc1NS(=O)(=O)c1cccs1	MCF10A rereplic inconclusive, KB-V1 MDR tox inconclusive
CCOC(=O)c1cc([N+](=O)[O-])sc1NC(=O)c1ccc(S(=O)(=O)N2CC3(C)CC2CC(C)(C)C3)cc1 (centres undefined)	MCF10A rereplic inconclusive, KB-V1 MDR tox inconclusive, KB-3-1 cytotox 4.61µM, SW480 rerep inconclusive
O=C(O)c1cc([N+](=O)[O-])c(Sc2nc3ccccc3[nH]2)c([N+](=O)[O-])c1	KB-V1 MDR tox inconclusive, SW480 rerep inconclusive
CN1/C(=C/c2cc[n+](C)c3ccccc23)C=Cc2ccccc21	KB-3-1 cytotox 6.5µM, HT1080 IDH1KD tx 5.8µM, HT1080NT lethal 7.3µM
OCC1(Cc2ccc(F)cc2)CCCN(Cc2ccc(F)cc2Cl)C1 (centres undefined)	HT1080 IDH1KD tx inconclusive, HT1080NT lethal inconclusive
CC[n+]1c(/C=C2/C=C(C)CC(C)(C)C2)sc2ccc(OC)cc21	MCF10A rereplic 16µM, KB-3-1 cytotox 21µM, HT1080 IDH1KD tx inconclusive, HT1080NT lethal 21µM, SW480 rerep inconclusive
Cc1ccc(S(=O)(=O)NCc2ccccc2)cc1C(=O)N1CCN(c2ccccc2)CC1	MCF10A rereplic inconclusive, KB-V1 MDR tox inconclusive, KB-3-1 cytotox 15µM, SW480 rerep inconclusive
Cc1ccc(-c2n[nH]c(=S)n2C)cc1Cl	KB-V1 MDR tox 2.9µM, KB-3-1 cytotox 4.1µM
CCCCCCCCN1C(=O)[C@H](CC(=O)NCc2ccc(OC)c(OC)c2)C[C@@]2(C(=O)OC)CC(C)(C)CC=C12	KB-V1 MDR tox 21µM, KB-3-1 cytotox inconclusive, HT1080 IDH1KD tx inconclusive, HT1080NT lethal inconclusive (no result: MCF10A rereplic, SW480 rerep)
CCCCCC(=O)N/N=C/c1ccc([N+](=O)[O-])o1	HT1080 IDH1KD tx inconclusive, HT1080NT lethal inconclusive, SW480 rerep 8.9µM
Cc1ccc(S(=O)(=O)NC(=NC(C)C)c2ccccc2)cc1	MCF10A rereplic 0.52µM, KB-V1 MDR tox inconclusive, SW480 rerep inconclusive
Brc1ccccc1CN1CCN(Cc2c[nH]c3ccccc23)CC1	MCF10A rereplic inconclusive, KB-V1 MDR tox inconclusive, KB-3-1 cytotox inconclusive, HT1080 IDH1KD tx 23.1µM, HT1080NT lethal 7.31µM
CCN(CC)CCCCN1c2ccccc2Sc2ccccc21	MCF10A rereplic 25.9µM, KB-V1 MDR tox inconclusive, KB-3-1 cytotox inconclusive, HT1080 IDH1KD tx 23.1µM, HT1080NT lethal 18.4µM, SW480 rerep 18.4µM
COc1ccc2[nH]c3c(c2c1)CCN1C(=O)C(CC(=O)NCCc2ccccn2)C[C@H](C(=O)N2CCCCC2)[C@@]31CCc1ccccc1 (some centres undefined)	SW480 rerep inconclusive
CC(C)COc1ccc(C(=O)N(Cc2ccco2)C2CCS(=O)(=O)C2)cc1 (centres undefined)	none
CCc1nc(SCc2nc3ccccc3[nH]2)c2oc3ccccc3c2n1	MCF10A rereplic inconclusive, KB-V1 MDR tox 3.26µM, HT1080 IDH1KD tx inconclusive, HT1080NT lethal inconclusive
Cc1cc(-c2ccc(S(=O)(=O)NCc3ccc(Cl)cc3)cc2)on1	none (no result: MCF10A rereplic, SW480 rerep)
Cc1ccc([N+](=O)[O-])cc1S(=O)(=O)N1CCC(C)CC1	none
CCCCNC(=O)c1cc2c(=O)n3cccc(C)c3nc2n(CCN2CCOCC2)c1=N	MCF10A rereplic inconclusive, KB-V1 MDR tox 10µM, SW480 rerep inconclusive
COc1ccc(CCNc2oc(-c3cccc4ccccc34)nc2P(=O)(OC)OC)cc1OC	MCF10A rereplic inconclusive, KB-V1 MDR tox 12µM, SW480 rerep inconclusive

Screening data: PubChem BioAssay, National Center for Advancing Translational Sciences (NCATS)
